Measured values reported in PubChem BioAssay.

Tests used:
[1] = molecular target: Tumor necrosis factor receptor superfamily member 10B (Homo sapiens) (UniProt O14763); experiment: viability loss of caspase-8 NB7 cells with TRAIL – with/without TRAIL, luminescence panel, confirmation (AID 651596); conditions: NB7 neuroblastoma + caspase-8, TRAIL sensitization, NB7 Caspase-8, with TRAIL, mean of runs, at 10 µM, stronger effect = higher value
[2] = as above; conditions: NB7 neuroblastoma + caspase-8, without TRAIL, NB7 Caspase-8, without TRAIL, mean of runs, at 10 µM

Chain of Tumor necrosis factor receptor superfamily member 10B (Homo sapiens) (O14763 whole entry, looked up): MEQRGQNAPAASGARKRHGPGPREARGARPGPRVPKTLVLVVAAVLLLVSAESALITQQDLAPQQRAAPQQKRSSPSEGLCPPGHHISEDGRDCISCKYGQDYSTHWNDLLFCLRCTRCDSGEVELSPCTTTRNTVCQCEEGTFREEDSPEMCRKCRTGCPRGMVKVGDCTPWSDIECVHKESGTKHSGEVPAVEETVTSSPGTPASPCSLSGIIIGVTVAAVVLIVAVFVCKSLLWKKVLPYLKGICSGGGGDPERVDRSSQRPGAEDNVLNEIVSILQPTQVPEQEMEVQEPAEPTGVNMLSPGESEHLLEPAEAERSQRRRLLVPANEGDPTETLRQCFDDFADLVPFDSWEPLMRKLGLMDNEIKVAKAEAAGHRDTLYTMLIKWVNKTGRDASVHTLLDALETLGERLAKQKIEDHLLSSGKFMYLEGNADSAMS

| Compound | activity [1] [%] | activity [2] [%] |
| --- | --- | --- |
| COc1ccc(C2C(C(=O)N3CCN(c4ccccc4F)CC3)c3ccccc3C(=O)N2C)cc1 (stereo not given) | 74.5 | 59 |
| C[C@H](NC(=O)c1[nH]cnc1C(=O)Nc1ccc(CNC(=O)OC(C)(C)C)cc1)C(=O)OCc1ccccc1 | 63.1 | 37.6 |
| CCc1nnc(NC(=O)c2nc(S(=O)(=O)Cc3ccccc3)ncc2Cl)s1 | 95.4 | 74.3 |
| Cc1ccc(C(C)C)c(OCC(=O)Nc2ccc3c(c2)nc(CCN2CCCCC2)n3C)c1 | 7.92 | 39.4 |
| O=C(N/N=C1\CCc2ccccc21)c1ccccc1O | 53.7 | 62.4 |
| COc1ccc(C=NNC(=O)NN=Cc2ccc(OC)c(OC)c2)cc1OC | 69 | 65 |
| Cn1c(=S)[nH]c2sc3c(c2c1=O)CCC(C(C)(C)C)C3 (stereo not given) | 86.4 | 78 |
| COc1ccccc1/C=C/C1(C(=O)NC2CCCC2)CC(=O)N1c1ccc(F)cc1 (stereo not given) | 98 | 98.1 |
| O=C(Nc1ccc(NC(=O)C2CCCCC2)cn1)c1ccco1 | 76.2 | 80.6 |
| N/C(CCS(=O)(=O)c1ccc(Cl)cc1)=N\OC(=O)c1ccccc1C(F)(F)F | 94.2 | 93.6 |
| CC(C)(C)OC(=O)NCCCC[C@H](NC(=O)c1nc[nH]c1C(=O)NC(c1ccccc1)c1ccccc1)C(=O)OC(C)(C)C | 67 | 23.8 |
| Cn1sc(NC(=O)c2ccc(Cl)cc2)nc1=O | 68.4 | 67 |
| COc1ccc(/C(N)=N/OC(=O)c2ccc3ccccc3c2)cc1OC | 99 | 98 |
| O=C(NC(=S)Nc1nc2ccc(F)cc2s1)c1ccco1 | 85.3 | 77.4 |
| CCOC(=O)c1sc(NC(=O)c2ccc(OC(C)=O)cc2)nc1C | 61.3 | 57.9 |
| CCOC(=O)N1CCN(C(=O)c2ccc(Cn3c(=S)[nH]c4ccc(Br)cc4c3=O)cc2)CC1 | 73.5 | 58.9 |
| COc1ccc(/C=C\c2nc(=O)c3ccccc3o2)cc1 | 72 | 69.6 |
| CC(C)(C)OC(=O)NCCCCCNC(=O)c1[nH]cnc1C(=O)Nc1cc(Br)ccc1F | 78.2 | 63.6 |
| CCOC(=O)c1cn(-c2ccc(F)c(F)c2F)c2c(F)c(F)c(F)cc2c1=O | 64 | 41.5 |
| Nc1ccccc1C(=O)NN=Cc1cccnc1 | 63.5 | 58.7 |
| CCOC(=O)Cc1csc(NC(=S)NC(=O)c2ccc(C)cc2)n1 | 84.9 | 84.6 |
| O=C(NCc1cccnc1)/C(=C\c1ccc(-c2ccc(Cl)c(Cl)c2)o1)S(=O)(=O)c1ccccc1 | 98.1 | 99.2 |
| O=C(Nc1ccc(NC(=O)C2CC2)cn1)c1ccccc1 | 51.1 | 57 |

| Compound | activity [1] [%] | activity [2] [%] |
| --- | --- | --- |
| Oc1ccc(-c2cn3ccccc3n2)cc1 | 45.3 | 45.5 |
| CCCCCCCN(C(=O)CCl)c1cccc(C)c1 | 99 | 99 |
| Cc1ccc(Nc2nc(CSc3nnnn3C)cs2)cc1 | 23.2 | 8.93 |
| N#Cc1ccc(NC(=O)Nc2ccc(Cl)cc2)cc1 | 81 | 65.3 |
| CC(C)c1onc(C(=O)N2CCN(c3ccc(F)cc3)CC2)c1[N+](=O)[O-] | 78.8 | 87.6 |
| CN1CC(=O)N2C(c3ccc(Cl)cc3)c3[nH]c4ccccc4c3C[C@H]2C1=O (stereo not given in full) | 94.7 | 92.8 |
| O=C(N/N=C/c1ccc(-c2cccc(C(F)(F)F)c2)o1)c1cccc(F)c1 | 62.7 | 50.6 |
| Cc1ccc(C(=O)NC2CCCCCCC2)c(Cl)c1 | 62.7 | 53.6 |
| COc1ccc(C)cc1NC(=O)CN(Cc1nnc(-c2ccc(Cl)cc2)o1)C1CCCC1 | 76.7 | 92 |
| CCOc1ccc(CN(C)C(=O)[C@H](Cc2ccccc2)NC(=O)OCc2ccccc2)cc1OC | -12.3 | 1.82 |
| Cc1nc(-c2ccc(C(=O)Nc3cccc(F)c3)cc2)cs1 | 76.6 | 73.5 |
| COc1ccccc1NC(CC(=O)c1ccccc1)C(=O)OCC(=O)c1ccc(F)cc1 (stereo not given) | 69.5 | 65.9 |
| Cc1ccccc1C(=O)Nc1nnc(SCC(=O)NC2CC2)s1 | 48.7 | 45.2 |
| CCN(CC)C(=O)c1nn(-c2ccccc2)c2c1C1CCC2(C)C1(C)C (stereo not given) | 15.1 | 8.65 |
| CC(C)CC(NC(=O)c1ccc(Cl)cc1)C(=O)OCC(=O)c1ccc2c(c1)NC(=O)CO2 (stereo not given) | 71.7 | 97.4 |
| C#Cc1cccc(Nc2nc(NCc3ccccc3OC)nc3ccsc23)c1 | 52.1 | 37.5 |
| CC(=C/c1ccccc1)/C=N/NC(=O)c1cccs1 | 56 | 51.2 |
| O=c1c2ccccc2oc2ccc(NCCCn3ccnc3)cc12 | 44 | 30.3 |
| O=C(C[C@H]1C/C=C\C[C@@H](NC(=O)OCC2c3ccccc3-c3ccccc32)C(=O)O[C@@H](c2ccccc2)CNC1=O)N[C@H](CO)Cc1ccccc1 | 64.2 | 43.2 |
| Brc1ccc(-c2ccc(/C=N/Nc3nc4ccccc4[nH]3)o2)cc1 | 51.5 | 42.5 |
| CCOC(=O)CSc1nc(-c2ccncc2)ccc1C#N | 55.8 | 55.1 |
| Nc1nc(N)c2nc(-c3ccccc3)c(N)nc2n1 | 74.7 | 80.7 |
| Brc1ccc(-c2nc(N/N=C/c3cccnc3)c3ccccc3n2)cc1 | 93.5 | 89.7 |

| Compound | activity [1] [%] | activity [2] [%] |
| --- | --- | --- |
| Oc1ccc(-c2cnc(-c3ccc(O)cc3)nc2)cc1 | 88.2 | 93.3 |
| CC(C)c1ccc(-n2c(-c3ccccc3)c[n+]3c2CCc2ccccc2-3)cc1 | 77 | 75.5 |
| CCCCN(CC)CCCNC(=O)C1c2ccccc2C(=O)N(C)C1c1cn(C)c2ccccc12 (stereo not given) | 71.8 | 69.7 |
| CCC(=O)Nc1ccc(C(=O)Cn2ncc(Cl)c(Cl)c2=O)cc1 | 99.4 | 99.3 |
| N/C(=N\OC(=O)c1cccc(Br)c1)c1ccc(Br)cc1 | 78.1 | 90.1 |
| COc1ccc(C(=O)Nc2ccc(C)cn2)c(OC)c1 | 95.3 | 95.2 |
| CCN(CC)CCN1C(=O)/C(=C\c2ccc(Cl)c([N+](=O)[O-])c2)SC1=Nc1ccc(OC)cc1 | 82.2 | 97.3 |
| CC(=O)Oc1ccc(/C=C/c2nc3ccccc3c(=O)o2)cc1 | 80.2 | 75.2 |
| COC(=O)c1sc(NC(=S)NC(=O)c2cccc(C)c2)nc1C | 46.2 | 33.2 |
| CCc1ccc([C@H]2[C@@H]3C(=O)C[C@@H]4C(=O)N(c5ccccc5)C(=O)[C@@H]4[C@@H]3CN2S(=O)(=O)c2ccc(C)cc2)cc1 | -4.35 | -7.2 |
| Cc1ccc(-c2csc(NC(=O)CSc3nnc4c(n3)[nH]c3ccccc34)n2)cc1 | 42.5 | 24.3 |
| CC(=O)c1c(C)[nH]c(C(=O)Nc2ccccn2)c1C | 31.1 | 31.1 |
| Fc1cccc(CSc2nc3ccncc3[nH]2)c1 | 55.2 | 54.4 |
| O=C(Nc1nc2ccccc2[nH]1)c1ccc([N+](=O)[O-])cc1 | 53.4 | 35 |
| CC(C)(C)OC(=O)NCCCCCc1cn([C@@H](CO)C(=O)NCCCCCCCCCCC(=O)N2CCN(C(=O)OC(C)(C)C)CC2)nn1 | 61.7 | 42.1 |
| Cc1csc(NC(=O)c2ccc(OCC3CCCO3)cc2)n1 (stereo not given) | 54.9 | 64.9 |
| O=C(Nc1ccc(N2CCCC2)c(Cl)c1)c1ccco1 | 43.3 | 27 |
| O=C(CN(Cc1ccccc1)C(=O)CCl)c1cccc(Br)c1 | 99.3 | 93.5 |
| O=C(O)c1ccc(N/N=C/c2cc3cc4c(cc3nc2Cl)OCCO4)cc1 | 96.3 | 95.3 |
| C=C(C)[C@@H]1C2=CC(C(=O)OC)=C(C[C@H](C(=C)C)[C@H]3O[C@H]3C3=C[C@H]1OC3=O)O2 | 72.2 | 96 |
| CCn1nc(C(=O)NCCc2ccc(S(N)(=O)=O)cc2)c2ccccc2c1=O | 16 | 41.1 |
| NNc1nc(-c2ccccc2)nc2sc3c(c12)CCCC3 | 57.2 | 54.4 |
| Cc1ccc(-n2c(C3CC3c3ccc(Cl)cc3)n[nH]c2=S)cc1 (stereo not given) | 52.8 | 46.7 |

| Compound | activity [1] [%] | activity [2] [%] |
| --- | --- | --- |
| O=C(Nc1nc2cc3c(cc2s1)OCO3)c1ccco1 | 79.5 | 93.1 |
| Cc1ccc(/C=N/NC(=O)c2nn(C)cc2Cl)cc1 | 62.2 | 36 |
| COc1ccc(/C(N)=N/OC(=O)c2c(-c3ccccc3Cl)noc2C)cc1OC | 99.1 | 98.8 |
| COc1cccc2cc(-c3nc4ccccc4[nH]3)c(=O)oc12 | 64.5 | 61.1 |
| C=CCOc1ccccc1CN(C(=O)CCl)c1ccc2c(c1)OCO2 | 99 | 98.1 |
| Cc1ccc(S(=O)(=O)N2CCCCC2)cc1NC(=O)Cn1ncc(Cl)c(Cl)c1=O | 98.7 | 99.3 |
| CC1CCc2cc(F)ccc2N1C(=O)CCl (stereo not given) | 99.3 | 98.8 |
| CSCCC(NC(=O)c1ccc(Cl)c([N+](=O)[O-])c1)C(=O)N1CCN(C/C=C/c2ccccc2)CC1 (stereo not given) | 36.3 | 24.4 |
| c1c2c(cc3sc(N4CCCCC4)nc13)OCO2 | 56 | 44.2 |
| O=C(Nc1ccc(N2CCN(Cc3ccccc3F)CC2)cc1)c1ccc([N+](=O)[O-])o1 | 99 | 98.8 |
| C/C(=N\Nc1nc2ccccc2s1)c1cccs1 | 52.8 | 30.2 |
| COc1ccc2nc(N3C(=O)CNC3=S)sc2c1 | 51.8 | 49.4 |
| O=C(Nc1ccc2nc3n(c(=O)c2c1)CCCCC3)c1c(F)ccc([N+](=O)[O-])c1F | 72.9 | 52.3 |
| CCc1cc2c(COC(=O)CCNS(=O)(=O)c3cccc(C(F)(F)F)c3)cc(=O)oc2cc1O | 23.9 | 3.52 |
| Cc1cc(C)c(C)c(S(=O)(=O)N2CCN(CC(=O)c3c(N)n(Cc4ccccc4)c(=O)n(C)c3=O)CC2)c1C | 76.3 | 79.4 |
| Cc1cc(Br)ccc1OCCCCNCCO | 28.1 | 41.9 |
| Cc1cccnc1Nc1nc(-c2ccccn2)cs1 | 38.4 | 63.1 |
| O=C(NOCc1ccccc1)c1ccc(Cl)cc1 | 45.1 | 43.2 |
| COc1cccc2sc(N(CCCN(C)C)C(=O)c3ccc(S(=O)(=O)N4CCc5ccccc5C4)cc3)nc12 | 56.8 | 79 |
| Cc1nn(-c2ccccc2)c(C)c1/C=N/NC(=O)c1cc(C23CC4CC(CC(C4)C2)C3)[nH]n1 | 74.1 | 60 |
| CCOc1ccc(C(=O)O/N=C(\N)c2ccccn2)cc1OCC | 82.3 | 88.9 |
